# Test results from PubChem BioAssay.
# Unmarked numbers belong to inactive results. Where a call stands in place of a potency, no number is given. For some of these results: Potency and affinity values are given separately. Active and inactive are the calls of the source. Unless noted, no rule for the calls is given here.
# Tests used:
# [1] = antimalarial activity against Dd2 strain (AID 2302;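 active = growth inhibition above 50% at the single 2 µM test dose, taken to imply half-maximal potency below 2 µM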); conditions: P. falciparum Dd2 in RBCs, LDH growth readout, 72 h; at 2 µM; stronger effect = higher value
# [2] = HepG2 cytotoxicity, primary screen, cytotoxicity control for P. falciparum antimalarial project, cell-based, ATP luminescence (AID 2303;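 active = inhibition above 50%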); conditions: HepG2 viability, 24-48 h, at 10 µM, stronger effect = higher value
# [3] = target: L-lactate dehydrogenase (Plasmodium falciparum (isolate CDC / Honduras)) (UniProt Q27743); assay: PfLDH activity inhibition – cell lysate, 3D7 strain, counter-screen for P. falciparum growth inhibition project (AID 2304); conditions: P. falciparum 3D7 crude extract, LDH APAD/NBT absorbance; at 2 µM; stronger effect = higher value
# Chain of L-lactate dehydrogenase (Plasmodium falciparum (isolate CDC / Honduras)) (Q27743 whole entry, looked up): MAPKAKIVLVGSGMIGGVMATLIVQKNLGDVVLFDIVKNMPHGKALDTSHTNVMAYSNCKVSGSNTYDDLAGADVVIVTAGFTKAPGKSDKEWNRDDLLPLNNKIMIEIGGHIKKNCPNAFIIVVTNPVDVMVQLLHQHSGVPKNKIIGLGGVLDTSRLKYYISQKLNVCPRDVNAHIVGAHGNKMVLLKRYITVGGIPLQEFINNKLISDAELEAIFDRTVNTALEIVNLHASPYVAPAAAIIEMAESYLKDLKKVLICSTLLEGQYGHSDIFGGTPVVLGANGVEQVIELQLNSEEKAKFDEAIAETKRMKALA
# [4] = inhibition of 3D7 malaria parasite growth – strain 3D7 (AID 2306); conditions: P. falciparum 3D7 erythrocytic growth, LDH absorbance, 72 h; at 2 µM; stronger effect = higher value
# [5] = target: Calcium-dependent protein kinase 1 (Plasmodium falciparum (isolate 3D7)) (UniProt P62344); assay: PfCDPK1 kinase inhibitors, biochemical, TCAMS library (AID 1159585; cut-off not given, nearly all actives have IC50 up to about 0.98 µM;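 also: inhibitors leave more ATP so luminescence rises with inhibition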); conditions: recombinant PfCDPK1, Kinase-Glo ATP depletion luminescence
# Chain of Calcium-dependent protein kinase 1 (Plasmodium falciparum (isolate 3D7)) (P62344 whole entry, looked up): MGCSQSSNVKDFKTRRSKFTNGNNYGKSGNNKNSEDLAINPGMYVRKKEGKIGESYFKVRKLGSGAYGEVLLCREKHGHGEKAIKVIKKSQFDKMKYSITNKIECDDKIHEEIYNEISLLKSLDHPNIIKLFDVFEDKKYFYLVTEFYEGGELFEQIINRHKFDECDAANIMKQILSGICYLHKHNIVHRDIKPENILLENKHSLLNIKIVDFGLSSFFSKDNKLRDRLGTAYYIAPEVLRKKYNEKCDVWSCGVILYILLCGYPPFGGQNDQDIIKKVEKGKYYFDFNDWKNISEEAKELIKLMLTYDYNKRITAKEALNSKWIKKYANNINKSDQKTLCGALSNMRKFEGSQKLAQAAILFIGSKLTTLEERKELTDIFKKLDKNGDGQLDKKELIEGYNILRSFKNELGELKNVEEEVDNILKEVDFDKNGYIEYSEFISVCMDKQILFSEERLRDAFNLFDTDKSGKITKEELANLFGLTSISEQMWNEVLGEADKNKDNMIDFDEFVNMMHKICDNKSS
# [6] = target: Plasmodium falciparum protein kinase 6 (PK6, PF3D7_1337100) (UniProt Q8IDW1); assay: PfPK6 kinase inhibitors, biochemical, TCAMS library (AID 1159586); conditions: recombinant PfPK6, Kinase-Glo ATP depletion luminescence
# Chain of Plasmodium falciparum protein kinase 6 (PK6, PF3D7_1337100) (Q8IDW1 1-305): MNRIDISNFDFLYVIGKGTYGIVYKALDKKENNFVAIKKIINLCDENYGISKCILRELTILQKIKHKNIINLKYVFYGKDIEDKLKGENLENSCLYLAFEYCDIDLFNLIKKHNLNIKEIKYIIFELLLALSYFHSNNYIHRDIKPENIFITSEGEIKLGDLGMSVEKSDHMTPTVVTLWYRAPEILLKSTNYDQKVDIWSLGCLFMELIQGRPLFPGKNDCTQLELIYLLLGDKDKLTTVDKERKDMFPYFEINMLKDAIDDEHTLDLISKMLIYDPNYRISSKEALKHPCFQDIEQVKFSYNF
# [7] = target: Protein kinase 7 (PK7), Plasmodium falciparum 3D7 (PF3D7_0213400) (UniProt Q7YTF7); assay: inhibition of Plasmodium PK7 catalytic activity – biochemical, TCAMS antimalarial set, Kinase-Glo luminescence (AID 1159587); conditions: recombinant PfPK7, Kinase-Glo ATP depletion luminescence
# Chain of Protein kinase 7 (PK7), Plasmodium falciparum 3D7 (PF3D7_0213400) (Q7YTF7 1-343): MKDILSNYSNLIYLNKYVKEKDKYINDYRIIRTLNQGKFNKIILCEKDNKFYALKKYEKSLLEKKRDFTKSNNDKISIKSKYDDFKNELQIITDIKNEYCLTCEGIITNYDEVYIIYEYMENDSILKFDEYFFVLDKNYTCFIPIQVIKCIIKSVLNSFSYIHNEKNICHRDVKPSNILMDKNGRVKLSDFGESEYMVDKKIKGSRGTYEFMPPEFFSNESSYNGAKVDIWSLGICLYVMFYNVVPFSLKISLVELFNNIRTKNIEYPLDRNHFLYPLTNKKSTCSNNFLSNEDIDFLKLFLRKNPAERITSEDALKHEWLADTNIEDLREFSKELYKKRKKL
# [8] = target: Calcium-dependent protein kinase 4 (Plasmodium falciparum (isolate 3D7)) (UniProt Q8IBS5); assay: PfCDPK4 kinase inhibitors, biochemical, TCAMS library (AID 1159588; cut-off not given, nearly all actives have IC50 up to about 0.91 µM); conditions: recombinant PfCDPK4, Kinase-Glo ATP depletion luminescence
# Chain of Calcium-dependent protein kinase 4 (Plasmodium falciparum (isolate 3D7)) (Q8IBS5 whole entry, looked up): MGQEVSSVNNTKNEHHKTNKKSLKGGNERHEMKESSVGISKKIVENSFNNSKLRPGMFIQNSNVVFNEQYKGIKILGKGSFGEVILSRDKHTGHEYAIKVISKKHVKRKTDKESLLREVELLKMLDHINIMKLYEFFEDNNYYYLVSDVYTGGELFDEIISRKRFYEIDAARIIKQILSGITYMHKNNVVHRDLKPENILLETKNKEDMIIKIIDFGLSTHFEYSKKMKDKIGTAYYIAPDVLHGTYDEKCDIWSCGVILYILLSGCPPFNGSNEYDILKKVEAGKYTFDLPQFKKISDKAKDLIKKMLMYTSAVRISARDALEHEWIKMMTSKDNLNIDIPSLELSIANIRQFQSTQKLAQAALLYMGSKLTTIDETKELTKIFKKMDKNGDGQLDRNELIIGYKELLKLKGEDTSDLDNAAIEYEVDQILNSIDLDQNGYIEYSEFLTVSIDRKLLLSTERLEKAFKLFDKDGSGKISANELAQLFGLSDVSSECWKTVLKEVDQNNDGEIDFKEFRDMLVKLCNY
Compound,growth inhibition [1],inhibition [2],inhibition [3] [%],growth inhibition [4],outcome [5],outcome [6],outcome [7],outcome [8]
CC(C)c1ccc(NC(=O)c2cccc(CN3CCCN(Cc4cccc(C#N)c4)CC3)c2)cc1,15%,48%,-5,93% (active),inactive,inactive,inactive,inactive
COc1ccc(Nc2nc(NC3CCN(C)CC3)cc(-c3ccc(OC)cc3)n2)cc1,51% (active),62% (active),4,100% (active),inactive,inactive,inactive,inactive
OCC(CO)(CO)NCc1ccc2c3c(cccc13)-c1ccccc1-2,76% (active),73% (active),0,87% (active),inactive,inactive,inactive,inactive
FC(F)(F)c1cccc2c(NN=Cc3ccccc3)ccnc12,90% (active),10%,-4,101% (active),inactive,inactive,inactive,inactive
N#Cc1cc([N+](=O)[O-])ccc1-n1nc(-c2cccc(Cl)c2)n(Cc2ccco2)c1=S,100% (active),12%,-1,101% (active),inactive,inactive,inactive,inactive
O=C(Nc1ccc(-c2cccc(-c3nc4ccccc4[nH]3)c2)cc1)Nc1ccc(F)c(F)c1F,96% (active),74% (active),5,100% (active),inactive,inactive,inactive,inactive
CN1CCN(Cc2ccc(-c3ccc4c(Nc5ccc(F)cc5Cl)ccnc4c3)o2)CC1,100% (active),8%,-3,100% (active),inactive,inactive,inactive,inactive
CC1(C)N=C(N)N=C(N)N1OCc1ccc2ccccc2c1CON1C(N)=NC(N)=NC1(C)C,12%,8%,1,96% (active),inactive,inactive,inactive,inactive
CCCCCCCc1c(C)[nH]c2cccc(OC)c2c1=O,47%,43%,0,95% (active),inactive,inactive,inactive,inactive
COc1ccc2nccc([C@@H](O)CN3CCC(NCc4cc5cc(OC(F)(F)F)ccc5[nH]4)CC3)c2c1,82% (active),49%,2,100% (active),inactive,inactive,inactive,inactive
CCC(C)CN1CCN(c2cc(NC(=O)c3cccs3)ccn2)C(C)C1 (stereo not given),72% (active),5%,0,88% (active),inactive,inactive,inactive,inactive
Brc1ccc(Nc2nc3ccccc3nc2Nc2ccc(Br)cc2)cc1,100% (active),18%,-2,101% (active),inactive,inactive,inactive,inactive
COc1cc(NC(=O)c2cccc([N+](=O)[O-])c2)cc(S(=O)(=O)c2ccc(Cl)cc2)c1,23%,-12%,-3,88% (active),inactive,inactive,inactive,inactive
O=C(Nc1ccc(OC2CCN(Cc3ccco3)C2)c(Cl)c1)c1ccc2ncccc2c1 (stereo not given),42%,1%,-6,92% (active),inactive,inactive,inactive,inactive
Nc1nc2c(ncn2OC[C@H]2COP(=O)(O)CO2)c(=O)[nH]1,32%,1%,-2,92% (active),inactive,inactive,inactive,inactive
CN(C)Cc1c(O)ccc2[nH]c(-c3ccc(OC(F)(F)F)cc3)nc12,97% (active),24%,-3,101% (active),inactive,inactive,inactive,inactive
COc1cccc(CCN(Cc2ccccc2-c2ccc(CNC3CC(C)(C)NC(C)(C)C3)cc2)C(=O)NC2CCCCC2)c1,99% (active),97% (active),-1,103% (active),inactive,inactive,inactive,inactive
O=C(Nc1ccc2c(c1)CCC2)N[C@H]1CCN(Cc2ccc(OCCCN3CCCCC3)cc2)C1,-2%,9%,-2,96% (active),inactive,inactive,inactive,inactive
CN(C)CCN(C)Cc1ccc(-c2ccc(NC(=O)c3ccc(Cl)cc3)cc2)cc1,19%,51% (active),-2,91% (active),inactive,inactive,inactive,inactive
COc1cc2c(=O)c(Cc3ccc(Cl)cc3)c(C)[nH]c2cc1F,28%,13%,1,85% (active),inactive,inactive,inactive,inactive
